Reference: the supplement of paper PMC12024424
Counter-ions that a name gives are not always drawn.

Experiments:
[1] = system: Staphylococcus aureus Sa2 (MRSA, cystic fibrosis isolate); assay: growth reduction vs untreated control (OD550); higher = stronger antibacterial activity; conditions: 0.1 mM; 24 h
Description: (§1)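 Single-dose screen of the MedChem Express Drug Repurposing Library (0.1 mM, 1% DMSO) against planktonic MRSA S. aureus Sa2 (CF isolate) in TSB in 96-well plates, 37 °C aerobic, 24 h. Assays were run in triplicate and repeated twice.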

[2] = system: Staphylococcus aureus Sa2 (MRSA, cystic fibrosis isolate); assay: growth reduction vs untreated control (viable cell count); higher = stronger antibacterial activity; extreme values may be limits of the assay; conditions: 0.1 mM; 24 h
Description: as §1

Compound | growth reduction [1] | growth reduction [2]
Cc1c(CN(C)C(=O)/C=C/c2cnc3c(c2)CCC(=O)N3)oc2ccccc12 | 100% | 100%
N#CC(c1ccc(Cl)cc1)c1c(Cl)cc(-n2ncc(=O)[nH]c2=O)cc1Cl (stereo not drawn) [Diclazuril] | 100% | 100%
CC[C@H]1[C@@H](O)[C@@H]2[C@H](CC[C@]3(C)[C@@H]([C@H](C)CCC(=O)O)CC[C@@H]23)[C@@]2(C)CC[C@@H](O)C[C@@H]12 [Obeticholic acid] | 94.4% | 98%
Cc1ccc(C(=O)N(CCCN)[C@@H](c2oc3cc(Cl)ccc3c(=O)c2Cc2ccccc2)C(C)C)cc1 | 100% | 100%
C=CC(N)CCC(=O)O (stereo not drawn) [Vigabatrin (hydrochloride)] | 100% | 100%
N[C@@H](Cc1cc(I)c(Oc2cc(I)c(O)c(I)c2)c(I)c1)C(=O)O [L-Thyroxine (sodium salt pentahydrate)] | 100% | 100%
C[C@H]1CNCCCN1S(=O)(=O)c1cccc2cncc(F)c12 [Ripasudil] | 100% | 100%
COC1=C(OC)C(=O)C(CCCCCCCCCC[P+](c2ccccc2)(c2ccccc2)c2ccccc2)=C(C)C1=O [Mitoquinone (mesylate)] | 100% | 100%
Cn1ncc(Cl)c1-c1cc(C(=O)N[C@H](CN)Cc2cccc(F)c2)sc1Cl [Afuresertib] | 100% | 100%
Oc1ccc2c(c1)CC[C@H](c1ccccc1)[C@@H]2c1ccc(OCCN2CCCC2)cc1 [Lasofoxifene (Tartrate)] | 98.2% | 100%
Cc1ccc(C(=O)Nc2ccc(CN3CCN(C)CC3)c(C(F)(F)F)c2)cc1C#Cc1cnc2cccnn12 [Ponatinib] | 100% | 95%
C=CC(=O)Nc1cc(Nc2nccc(-c3cn(C)c4ccccc34)n2)c(OC)cc1N(C)CCN(C)C [Osimertinib mesylate] | 100% | 100%
O=C(O)c1ccc2nc(-c3cc(Cl)cc(Cl)c3)oc2c1 [Tafamidis] | 99.5% | 100%
Cc1cc(SCc2sc(-c3ccc(C(F)(F)F)cc3)nc2C)ccc1OCC(=O)O | 100% | 100%
CC(C)(C)[C@@H]1NC(=O)O[C@@H]2CCC[C@H]2OC/C=C/C(F)(F)c2nc3ccccc3nc2O[C@@H]2C[C@@H](C(=O)N[C@]3(C(=O)NS(=O)(=O)C4(C)CC4)C[C@H]3C(F)F)N(C2)C1=O [Glecaprevir] | 100% | 100%
N[C@@H]1CC[C@@H](c2ccc(Cl)c(Cl)c2)c2ccccc21 [Dasotraline (hydrochloride)] | 100% | 100%
O=C(O)Cc1ccccc1Nc1c(Cl)cccc1Cl [Diclofenac (diethylamine)] | 100% | 100%
CC(C)(C)NC(=O)N[C@H](C(=O)N1C[C@H]2[C@@H]([C@H]1C(=O)NC(CC1CCC1)C(=O)C(N)=O)C2(C)C)C(C)(C)C (stereo partly drawn) [Boceprevir] | 91.4% | 92%
CCOc1cc2ncc(C#N)c(Nc3ccc(F)c(Cl)c3)c2cc1NC(=O)/C=C/CN(C)C [Pelitinib] | 90.6% | 97%
CCCCCCCCCCCCCCCCCCOP(=O)([O-])OC1CC[N+](C)(C)CC1 [Perifosine] | 96.9% | 100%
O=C(NCc1ccc(Oc2ccccc2)cc1)c1nc(-c2cc(Br)c(O)c(Br)c2)no1 | 95.3% | 100%
C[C@H]1Cc2c([nH]c3cc(Cl)c(F)cc23)[C@@]2(N1)C(=O)Nc1ccc(Cl)cc12 [Cipargamin] | 100% | 100%
Fc1ccc2c(CCNCc3cccc(OCC(F)(F)C(F)F)c3)c[nH]c2c1 [Idalopirdine Hydrochloride] | 100% | 100%
O=C(O)Cc1ccccc1Nc1c(Cl)cccc1Cl [Diclofenac] | 100% | 100%
C[C@@H]1CCc2ncc(F)cc2[C@H]2CCCN2c2ccn3ncc(c3n2)C(=O)N1 [Selitrectinib] | 96.9% | 97%
COc1cc2c(Oc3ccc(NC(=O)C4(C(=O)Nc5ccc(F)cc5)CC4)cc3F)ccnc2cc1OCCCN1CCOCC1 [Foretinib] | 94.8% | 99%
CCN(CC)CCOc1ccc(C(=C(Cl)c2ccccc2)c2ccccc2)cc1 [Clomiphene (citrate)] | 100% | 100%
CN1C(C(=O)Nc2ccccn2)=C(O)c2sc(Cl)cc2S1(=O)=O [Lornoxicam] | 97.2% | 98%
O=c1[nH]c(=O)n([C@H]2C[C@H](O)[C@@H](CO)O2)cc1/C=C/Br [Brivudine] | 100% | 100%
